Compound activity: PubChem, National Center for Advancing Translational Sciences (NCATS)
Pf growth 48h = Primary qHTS for delayed death inhibitors of the malarial parasite plastid, 48 hour incubation; P. falciparum luciferase growth in erythrocytes, 48 h; Potency, µM (series often up to 28.7 µM), without a hit: at the highest dose activity change, negative = inhibition, most hits filed as inhibitors; actives 5.9% (n = 310,000); AID 504832, 2011; also: potency is read from the fitted curve at half-maximal effect; % is scaled to controls: 0 for no effect and ±100 for the full control effect
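Erythrocytes infected with P. falciparum carrying an integrated firefly luciferase reporter (2% hematocrit, 0.1% parasitemia final) were exposed to compounds in RPMI 1640 with 0.5% Albumax at 37 C, 5% CO2. Growth inhibition was scored as reduced luminescence.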
Shiga inhibitor = A qHTS for Small Molecule Inhibitors of Shiga Toxin; Vero cells, Shiga toxin protein synthesis inhibition reporter; AID 2315, 2010; inhibition, % at 38.7 µM; actives 9.2% (n = 290,000); in the data active = inhibition mostly above about 28%, no sharp cut-off; inactive = mostly below about 43%; also: 0% is about no effect
Cycloheximide cs = Cycloheximide Counterscreen for Small Molecule Inhibitors of Shiga Toxin | cell reporter, cycloheximide protein synthesis inhibition counterscreen | max response, % | actives 12% (n = 300,000) | AID 2314, 2010; in the data active = max response mostly above about 13%, no sharp cut-off; inactive = mostly below about 14%; also: read at 38.3 µM for the half of the compounds with a filed dose; 0% is about no effect
Pf growth 96h = Primary qHTS for delayed death inhibitors of the malarial parasite plastid, 96 hour incubation. P. falciparum luciferase reporter growth, 96 h. actives 6.9% (n = 320,000). Potency, µM (top dose mostly 28.7 µM), inactives show at the highest dose activity change, negative = inhibition, usual class: inhibitors; also: potency is read from the fitted curve at half-maximal effect; % is scaled to controls: 0 for no effect and ±100 for the full control effect
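P. falciparum expressing integrated firefly luciferase grown in erythrocytes (2% hematocrit, 0.05% parasitemia final) with compounds for 96 hours at 37 C, 5% CO2. Growth inhibition read as loss of luminescence after adding luciferase detection reagent.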
NS1 function inh = qHTS Assay for Inhibitors of Influenza NS1 Protein Function; AID 2326, 2010; Potency, µM (top dose mostly 46.1 µM), inactives show at the top dose activity, positive = more growth; actives 0.4% (n = 270,000); calls by dose curve; also: potency is read from the fitted curve at half-maximal effect; actives are rising curves; nearly all actives have a fitted effect of over 50% in size
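Read-out: OD600 growth recovery of NS1-expressing budding yeast. Cells grown overnight at 30C in -URA glucose medium, washed, resuspended and diluted 1:100 in 2% galactose assay medium, pH 6.0. Same strain lacking NS1 served as positive control.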
Starred values were filed as active, the others as inactive; i = inactive; ? = inconclusive; / = no result given; [ ] = another dose, or the depositor's remark. Most compounds without a hit are left out; they make up all but 21% or so of the library. Unless noted, calls follow the shape of the dose curve; as a rule, active = well fitted inhibition curve with a large enough effect; inconclusive = small, poorly fitted or top-dose-only effect, or another doubt; inactive = no such curve, though single readings can be large or run the other way.

SMILES | Pf growth 48h | Shiga inhibitor | Cycloheximide cs | Pf growth 96h | NS1 function inh
Cc1ccc(Nc2nnc(SCc3nc4ccccc4c(=O)[nH]3)s2)cc1 | -8.9% | -3.8 | 1.3 | ? | 3.7%
CN1CCN(C(=O)CCN2C(=O)/C(=C\c3ccc(Cl)cc3)SC2=S)CC1 | -7.4% | 11.2 | 4.8 | 8.28µM* | -6.0%
Cc1ccc(S(=O)(=O)N2CCN(C(=O)Cc3ccc(S(=O)(=O)N4CCOCC4)s3)CC2)cc1 | ? | -3.4 | -1.6 | 11.7µM* | 11.5%
COc1ccccc1-n1c(-c2cc(-c3ccc(F)cc3)n[nH]2)n[nH]c1=S | 10.5% | -15.4 | -1.8 | -37.1%[5.75 µM] | 4.8%
N#Cc1ccc(C(=O)OCCCc2cc3ccccc3c(=O)o2)cc1 | 47.1% | / | / | 43.3% | /
Cc1ccc2cc(CN(CC3CCCO3)C(=O)c3cccs3)c(=O)[nH]c2c1 (stereo unspecified) | -11.0% | -8.3 | -2.2 | -15.9% | -1.4%
CC(C)(C)NCC(O)COc1ccccc1C(C)(C)C (stereo unspecified) | 4.65µM* | -13.5 | -5.5 | ? | 0.3%
Cc1ccc(C)c(-n2c(-c3ccc(Br)cc3)csc2=NC(=O)c2ccccc2F)c1 | 0.415µM* | -10.6 | -1.5 | 0.233µM* | 28.7%
CCN1C(=O)c2cccc3c(S(=O)(=O)NCc4cccnc4)ccc1c23 | ? | -4.9 | -3.0 | / | 6.0%
S=C(Nc1ccccc1)c1nc2ccccc2s1 | 174.3% | 82.7* | 56.5* | 24.4% | 1.6%
CCS(=O)(=O)NCCc1csc(-c2ccc(OC)c(OC)c2)n1 | 0.3% | -9.0 | 0.8 | 11.8% | -6.0%
COc1ccccc1NC(=O)Cc1nnc(SCC(=O)c2ccccc2)n1C | 4.0% | 24.2 | -3.3 | -19.7% | -3.1%
O=C(CCCOc1ccc(Cl)cc1)Nc1cccc(C(=O)O)c1 | 10.0% | 18.1 | -1.2 | ? | 7.7%
Cn1c(=O)[nH]c(=O)c2c1nc(N1CCCCC1)n2CCCSc1nc2ccccc2s1 | ? | 4.9 | 8.1 | 4.15µM* | -36.1%
O=C(Nc1ncccc1O)c1cccc(S(=O)(=O)NCc2ccccc2)c1 | 10.0% | / | / | -15.0% | /
Cc1ccc(NC(=O)/C=C/c2cccc(C(F)(F)F)c2)cc1 | -11.5% | -8.5 | 13.1 | 2.3% | -3.5%
COc1ccc(CCN(Cc2cccs2)S(=O)(=O)c2ccc(S(=O)(=O)N3CCC(C)CC3)cc2)cc1OC | 12.7% | -3.7 | -2.2 | 21.1% | -3.5%
Cc1ccc(Nc2nnns2)cc1 | -18.3% | -6.6 | 5.5 | 88.8% | -33.4%
CCN1CC=C2C(C#N)=C(N)C(C#N)(C#N)C(CCc3ccccc3)C2C1 (stereo unspecified) | 10.4µM* | -40.8 | -2.4 | 10.4µM* | 7.5%
O=C(NNC(=O)C1C2C=CC(C2)C1C(=O)O)c1ccccc1O (stereo unspecified) | 17.5% | 50.3* | 16.9* | -14.4% | -4.7%
Nc1nc(N)c2ncc(C(=O)CCc3ccccc3)nc2n1 | -0.1% | -10.7 | -3.1 | -3.8% | -2.0%
COc1ccccc1N1CCN(C2CC(=O)N(c3cccc(Cl)c3)C2=O)CC1 (stereo unspecified) | 29.7% | / | -3.1 | ? | -30.1%
CN(CCNC(=O)Cn1c(=O)sc2ccccc21)Cc1ccccc1 | / | -9.3 | -4.8 | 4.65µM* | 2.3%
COc1ccc(N(CC(=O)N2CCN(c3ccccc3)CC2)S(=O)(=O)c2c(C)noc2C)cc1 | / | -15.6 | -2.1 | -27.8% | -19.7%
C[C@@H](C(=O)NC1CCN(Cc2ccccc2)CC1)N1C(=O)N2CCc3c([nH]c4ccccc34)[C@@]2(C)C1=O | -11.8% | -9.4 | -3.4 | ? | 2.9%
SMILES | Pf growth 48h | Shiga inhibitor | Cycloheximide cs | Pf growth 96h | NS1 function inh
Cc1ccc(Nc2nc3ccccc3n3cnnc23)c(Cl)c1 | 18.0% | 6.6 | 4.6 | 16.0% | -2.6%
CC(=O)c1c(C)[nH]c(C(=O)COC(=O)c2c(C)noc2C)c1C | 1.1% | / | / | 8.6% | /
CCOc1ccc(Nc2ccc([N+](=O)[O-])c3nonc23)cc1 | 60.0% | 56.1* | 33.5* | ? | -89.0%
CCOC(=O)C(C)Oc1ccc2c(-c3cccc([N+](=O)[O-])c3)cc(=O)oc2c1 (stereo unspecified) | 11.1% | -17.0 | -5.6 | 55.2% | -9.0%
Cc1cc(Nc2ccc(N(C)C)cc2)n2ncnc2n1 | 2.33µM* | 97.7* | 43.5* | 7.3% | -2.8%
O=C(Nc1ccc(C2=NCCN2)cc1)c1ccc(C(=O)Nc2ccc(C3=NCCN3)cc2)c([N+](=O)[O-])c1 | 0.37µM* | 9.2 | -2.1 | 0.147µM* | -42.0%
O=C(Nc1ccc(Nc2ccc3c(c2)C(=O)c2ccccc2C3=O)c2c1C(=O)c1ccccc1C2=O)c1ccccc1 | / | / | / | / | 0.0%
O=C(Nc1cccc2cccnc12)c1c(Cl)cc(Cl)cc1Cl | / | -4.2 | 16.7 | / | /
CC(=O)Cc1nsc(Nc2ccc(Cl)cc2)n1 | 93.8% | 86.0* | 61.2* | 29.7% | 4.2%
CC1(C)[C@@H]2CC[C@]1(C)[C@@H](OC(=O)CSC#N)C2 | -12.1% | / | / | -18.6% | 0.3%
C/C(=N\NC(=O)c1ccc(Cn2cc(Br)cn2)o1)c1cccc(NC(=O)C(C)(C)C)c1 | -29.5% | 27.2 | 14.0 | ? | -9.7%
CN(CC(=O)NCc1cccs1)S(=O)(=O)c1cccc2nsnc12 | 1.3% | 6.4 | -2.8 | -19.9% | -10.8%
CCC(C)c1ccc(NC(=O)c2[nH]c(C)c(C(C)=O)c2C)cc1 (stereo unspecified) | 4.65µM* | 71.3* | 23.0* | 3.29µM* | 9.1%
COc1ccc(N2C(=O)/C(=C/c3ccc([N+](=O)[O-])cc3)C=C2c2ccccc2)cc1 | ? | -14.7 | -0.6 | 13.1µM* | 17.1%
c1ccc2c(C3=NNC(=NC4CC4)SC3)c[nH]c2c1 | -97.7% | 16.5 | 38.0* | -88.0% | 0.6%
Cc1ccc(NC(=O)CCC(=O)O)cc1F | 8.7% | 28.5 | -2.1 | / | 2.6%
Cn1c(CN2CCCC2)nc2cc(NC(=O)c3cccs3)ccc21 | 69.8% | 64.5* | 34.9* | 26.1% | 16.7%
CC(=O)c1ccc(OCCNS(=O)(=O)c2ccc(-n3cnnn3)cc2)cc1 | -27.3% | -4.4 | -4.5 | -28.0% | 5.9%
Cc1ncc(CO)c(/C=N/NC(=S)Nc2ccc(F)cc2)c1O | -101.6% | 10.6 | -0.8 | 13.1µM* | 11.0%
Cc1cc(C(F)(F)F)c(C#N)c(SCC(=O)Nc2nc3cc(Br)ccc3s2)n1 | 76.2% | 32.7* | 39.4* | 77.9% | 9.9%
N#Cc1c(Cl)nc(N/N=C/c2ccccc2)c(Cl)c1Cl | 7.4% | 3.3 | 7.1 | 5.22µM* | -29.4%
O=C(Cc1ccccc1)Nc1ccc(NC(=O)c2ccccc2)nc1 | 70.6% | 174.2* | 37.5* | ? | -5.5%
O=C(NC(=S)Nc1ccc2[nH]ncc2c1)c1ccccc1 | 73.9% | 88.4* | 35.1* | / | -68.4%
Cc1ccc2c(CN3CCOCC3)cc(=O)oc2c1C | 33.1% | 21.9 | 12.7 | ? | -6.9%
O=C(N/N=C/c1c(F)cccc1Cl)c1cc(C2CC2)[nH]n1 | 106.9% | 76.6* | 30.2* | 58.2% | -7.2%
SMILES | Pf growth 48h | Shiga inhibitor | Cycloheximide cs | Pf growth 96h | NS1 function inh
CCN1CCCC1CNC(=O)c1cc2c(C)nc3ccccc3c2o1 (stereo unspecified) | 9.28µM* | 20.7 | 3.0 | ? | 4.6%
CC(C)(C)NCC(O)COc1c(F)cc(Br)cc1F (stereo unspecified) | 11.7µM* | -10.9 | -0.8 | / | 1.0%
COc1cc(C(C#N)N2N=C(c3ccccc3)CC2c2ccccc2)ccc1O (stereo unspecified) | 50.7% | 86.9* | 29.8* | 14.9% | -4.2%
COc1cccc2c1N1C(=O)c3c(C(=O)O)cccc3C1CC2(C)C (stereo unspecified) | 13.9% | -3.8 | -5.1 | 273.8% | -42.8%
CC(/C=N/NC(=O)Cn1nccc1C)=C\c1ccc(C(C)C)cc1 | 12.1% | 43.1* | 41.8* | 3.2% | -23.3%
Cc1ccnc(NS(=O)(=O)c2ccc(NS(=O)(=O)c3cc(Cl)ccc3Cl)cc2)n1 | 2.0% | -7.1 | 3.8 | 7.5% | 2.9%
CCNc1ccc(C(=O)OCC(=O)c2cc(C)n(Cc3ccc4c(c3)OCO4)c2C)cc1[N+](=O)[O-] | -21.4% | -4.0 | -1.9 | ? | 17.0%
